Experimental data published in PubChem BioAssay AID1159580 (chemical genetic matrix, 2015).
Out of some 5,500 compounds screened, about 2,000 (36%) were called active. Another 18% or so got no clear call; they are omitted. Rule as the data show it: active = normalized growth mostly below about 0.91 (no sharp cut-off); inconclusive = no clear call, values can overlap the other calls; inactive = mostly above about 0.92. The list shows a part of the results.

Test: chemical genetic growth profiling, strain panel (AID 1159580);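 also: tested at 20 µM; growth read once vehicle control cultures reached saturation at 30 °C; 1 = growth at the plate median or of vehicle wells; lower values mean less growth of the strain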
Conditions: growth OD

Measured: normalized growth

COP(=O)(NC(C)=O)SC (stereo unspecified)
inactive: S. cerevisiae deletion strains, locus YAL013W, strain DEP1, active compounds read low 1.01 | S. cerevisiae deletion strains, locus YBR021W, strain FUR4, active compounds read low 1 | S. cerevisiae deletion strains, locus YBR229C, strain ROT2, active compounds read low 1.01 | S. cerevisiae deletion strains, locus YCL029C, strain bik1, active compounds read low 1 | S. cerevisiae deletion strains, locus YDL035C, strain GPR1, active compounds read low 1.01 | S. cerevisiae deletion strains, locus YDL074C, strain BRE1, active compounds read low 1.04 | S. cerevisiae deletion strains, locus YDL101C, strain DUN1, active compounds read low 1.01 | S. cerevisiae deletion strains, locus YDL134C, strain PPH21, active compounds read low 1.01 | S. cerevisiae deletion strains, locus YDL185W, strain tfp1, active compounds read low 1 | S. cerevisiae deletion strains, locus YDL192W, strain arf1, active compounds read low 0.996 | S. cerevisiae deletion strains, locus YDR101C, strain arx1, active compounds read low 1 | S. cerevisiae deletion strains, locus YDR150W, strain NUM1, active compounds read low 0.997 | S. cerevisiae deletion strains, locus YDR162C, strain NBP2, active compounds read low 1.04 | S. cerevisiae deletion strains, locus YDR318W, strain mcm21, active compounds read low 0.996 | S. cerevisiae deletion strains, locus YDR388W, active compounds read low 0.983 | S. cerevisiae deletion strains, locus YDR502C, strain sam2, active compounds read low 0.996 | S. cerevisiae deletion strains, locus YEL061C, strain CIN8, active compounds read low 1 | S. cerevisiae deletion strains, locus YER110C, active compounds read low 0.994 | S. cerevisiae deletion strains, locus YER155C, strain BEM2, active compounds read low 1.01 | S. cerevisiae deletion strains, locus YER167W, strain BCK2, active compounds read low 0.989 | S. cerevisiae deletion strains, locus YGL078C, strain dbp3, active compounds read low 0.994 | S. cerevisiae deletion strains, locus YGL086W, strain mad1, active compounds read low 0.994 | S. cerevisiae deletion strains, locus YGL248W, strain PDE1, active compounds read low 1 | S. cerevisiae deletion strains, locus YGR078C, strain PAC10, active compounds read low 1.04 | S. cerevisiae deletion strains, locus YGR135W, strain pre9, active compounds read low 1 | S. cerevisiae deletion strains, locus YGR229C, strain SMI1, active compounds read low 1.04 | S. cerevisiae deletion strains, locus YGR252W, strain gcn5, active compounds read low 0.976 | S. cerevisiae deletion strains, locus YHR030C, strain SLT2, active compounds read low 1.01 | S. cerevisiae deletion strains, locus YHR079C, strain IRE1 (second series), active compounds read low 0.998 | S. cerevisiae deletion strains, locus YHR094C, strain hxt1, active compounds read low 0.991 | S. cerevisiae deletion strains, locus YHR129C, strain ARP1, active compounds read low 1.01 | S. cerevisiae deletion strains, locus YHR200W, strain rpn10, active compounds read low 1 | S. cerevisiae deletion strains, locus YIL066C, strain RNR3, active compounds read low 1.04 | S. cerevisiae deletion strains, locus YIL073C, strain SPO22, active compounds read low 1.03 | S. cerevisiae deletion strains, locus YIL125W, strain kgd1, active compounds read low 0.997 | S. cerevisiae deletion strains, locus YIR030C, strain dcg1, active compounds read low 1 | S. cerevisiae deletion strains, locus YJL095W, strain BCK1, active compounds read low 1.01 | S. cerevisiae deletion strains, locus YJL134W, strain LCB3, active compounds read low 1 | S. cerevisiae deletion strains, locus YJL168C, strain set2, active compounds read low 0.989 | S. cerevisiae deletion strains, locus YJL187C, strain SWE1 (second series), active compounds read low 1.01 | S. cerevisiae deletion strains, locus YJR043C, strain POL32, active compounds read low 1.02 | S. cerevisiae deletion strains, locus YJR075W, strain HOC1, active compounds read low 1.03 | S. cerevisiae deletion strains, locus YKL009W, strain mrt4, active compounds read low 1.01 | S. cerevisiae deletion strains, locus YKL068W, active compounds read low 1.01 | S. cerevisiae deletion strains, locus YKL085W, strain MDH1 (second series), active compounds read low 0.997 | S. cerevisiae deletion strains, locus YKL085W, strain MDH1, active compounds read low 0.997 | S. cerevisiae deletion strains, locus YKL190W, strain CNB1, active compounds read low 1.03 | S. cerevisiae deletion strains, locus YKR001C, strain vps1, active compounds read low 0.996 | S. cerevisiae deletion strains, locus YLR039C, strain RIC1, active compounds read low 1.05 | S. cerevisiae deletion strains, locus YLR058C, strain SHM2, active compounds read low 1.01 | S. cerevisiae deletion strains, locus YLR102C, strain apc9, active compounds read low 0.994 | S. cerevisiae deletion strains, locus YLR262C, strain YPT6, active compounds read low 1.02 | S. cerevisiae deletion strains, locus YLR268W, strain sec22, active compounds read low 0.999 | S. cerevisiae deletion strains, locus YLR330W, strain CHS5, active compounds read low 1.01 | S. cerevisiae deletion strains, locus YLR342W, strain FKS1 (second series), active compounds read low 1.01 | S. cerevisiae deletion strains, locus YLR371W, strain rom2, active compounds read low 1 | S. cerevisiae deletion strains, locus YLR418C, strain cdc73, active compounds read low 0.998 | S. cerevisiae deletion strains, locus YML016C, strain PPZ1, active compounds read low 1.01 | S. cerevisiae deletion strains, locus YML032C, strain rad52, active compounds read low 0.999 | S. cerevisiae deletion strains, locus YML124C, strain tub3, active compounds read low 0.997 | S. cerevisiae deletion strains, locus YMR078C, strain ctf18, active compounds read low 0.995 | S. cerevisiae deletion strains, locus YMR223W, strain ubp8, active compounds read low 1 | S. cerevisiae deletion strains, locus YMR263W, strain SAP30, active compounds read low 1.04 | S. cerevisiae deletion strains, locus YMR307W, strain GAS1, active compounds read low 1.05 | S. cerevisiae deletion strains, locus YNL067W, strain RPL9B, active compounds read low 1.03 | S. cerevisiae deletion strains, locus YNL128W, strain TEP1, active compounds read low 1.01 | S. cerevisiae deletion strains, locus YNL153C, strain GIM3, active compounds read low 1.02 | S. cerevisiae deletion strains, locus YNL233W, strain BNI4, active compounds read low 1.01 | S. cerevisiae deletion strains, locus YNL250W, strain rad50, active compounds read low 0.986 | S. cerevisiae deletion strains, locus YNL271C, strain bni1, active compounds read low 0.993 | S. cerevisiae deletion strains, locus YNL298W, strain CLA4, active compounds read low 0.995 | S. cerevisiae deletion strains, locus YNL307C, strain MCK1, active compounds read low 0.995 | S. cerevisiae deletion strains, locus YNL322C, strain KRE1, active compounds read low 1.01 | S. cerevisiae deletion strains, locus YNR052C, strain pop2, active compounds read low 0.998 | S. cerevisiae deletion strains, locus YOL006C, strain TOP1, active compounds read low 1.05 | S. cerevisiae deletion strains, locus YOL012C, strain htz1 0.88 | S. cerevisiae deletion strains, locus YOL147C, strain pex11, active compounds read low 0.988 | S. cerevisiae deletion strains, locus YOR061W, strain CKA2, active compounds read low 1.01 | S. cerevisiae deletion strains, locus YOR069W, strain VPS5, active compounds read low 1.01 | S. cerevisiae deletion strains, locus YOR136W, strain idh2, active compounds read low 1 | S. cerevisiae deletion strains, locus YOR144C, strain elg1, active compounds read low 0.995 | S. cerevisiae deletion strains, locus YOR184W, strain ser1, active compounds read low 1.01 | S. cerevisiae deletion strains, locus YOR316C, strain cot1, active compounds read low 0.999 | S. cerevisiae deletion strains, locus YPL055C, strain LGE1, active compounds read low 1.09 | S. cerevisiae deletion strains, locus YPL241C, strain CIN2, active compounds read low 1.01 | S. cerevisiae deletion strains, locus YPR119W, strain clb2, active compounds read low 0.993 | S. cerevisiae deletion strains, locus YPR141C, strain kar3, active compounds read low 0.994 | S. cerevisiae deletion strains, locus YPR163C, strain tif3, active compounds read low 0.998 | S. cerevisiae deletion strains, locus YPR167C, strain met16, active compounds read low 0.997 | S. cerevisiae deletion strains, strain wtn01, active compounds read low 0.993 | S. cerevisiae strains, strain wild type, active compounds read low 1.01
